Data reported in PMC7862700, “An all-to-all approach to the identification of sequence-specific readers for epigenetic DNA modifications on cytosine”.

Experiments:
Test in all cases: DAPPL (digital affinity profiling via proximity ligation, sequencing); 10 mM Tris-HCl pH 7.5, 50 mM NaCl, 1 mM DTT, 4% glycerol, room temperature, 30 min; GST-TFs on glutathione beads, 16-mer random dsDNA library, 0.1% formaldehyde crosslink after washing; high values mean tight binding
Conditions in all cases: protein: recombinant; tags: N-terminal GST; dsDNA, one strand shown
SPI1 = SPI1 (Homo sapiens, UniProt P17947 1-270)
Outline: (§1)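 Human transcription factors fused to GST were expressed in yeast, captured on glutathione beads, given DNA barcodes and pooled with a GST-only negative control. Pools were incubated with 200 nmole of a 16-mer random double-stranded DNA library in Tris/NaCl/DTT/glycerol buffer at room temperature for 30 min. They were then washed, crosslinked with 0.1% formaldehyde, proximity-ligated (BsaI/T4 ligase, 1 h, 37 °C), PCR-amplified and sequenced on an Illumina NextSeq500. Binding signal is each 6-mer's read frequency for a factor divided by its frequency for the GST control.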

SPIB = SPIB (Homo sapiens, UniProt Q01892 1-262)
SPIB, sequence (Q01892 whole entry): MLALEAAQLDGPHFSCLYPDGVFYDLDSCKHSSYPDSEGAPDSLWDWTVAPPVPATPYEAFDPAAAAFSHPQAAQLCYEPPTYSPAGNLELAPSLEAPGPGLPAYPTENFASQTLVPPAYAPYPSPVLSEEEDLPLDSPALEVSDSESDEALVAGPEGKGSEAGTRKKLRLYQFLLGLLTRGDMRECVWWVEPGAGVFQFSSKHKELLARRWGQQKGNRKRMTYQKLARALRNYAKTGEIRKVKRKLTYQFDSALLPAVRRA
Outline: as §1

ELK4 = target: T1, ELK4 (Homo sapiens, UniProt P28324-2 1-405)
T1 sequence: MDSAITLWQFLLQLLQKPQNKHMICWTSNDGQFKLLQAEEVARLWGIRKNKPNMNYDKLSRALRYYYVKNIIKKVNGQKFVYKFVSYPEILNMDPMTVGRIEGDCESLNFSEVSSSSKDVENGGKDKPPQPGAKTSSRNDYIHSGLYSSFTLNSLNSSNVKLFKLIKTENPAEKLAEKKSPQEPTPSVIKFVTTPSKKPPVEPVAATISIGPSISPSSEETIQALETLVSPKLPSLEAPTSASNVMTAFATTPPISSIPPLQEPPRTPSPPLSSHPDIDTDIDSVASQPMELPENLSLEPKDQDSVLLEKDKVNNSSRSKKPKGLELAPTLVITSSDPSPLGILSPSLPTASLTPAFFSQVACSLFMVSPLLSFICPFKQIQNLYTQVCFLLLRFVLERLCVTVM
Outline: as §1

ELK1 = target: T2, ELK1 (Homo sapiens, UniProt P19419 1-428)
T2 sequence: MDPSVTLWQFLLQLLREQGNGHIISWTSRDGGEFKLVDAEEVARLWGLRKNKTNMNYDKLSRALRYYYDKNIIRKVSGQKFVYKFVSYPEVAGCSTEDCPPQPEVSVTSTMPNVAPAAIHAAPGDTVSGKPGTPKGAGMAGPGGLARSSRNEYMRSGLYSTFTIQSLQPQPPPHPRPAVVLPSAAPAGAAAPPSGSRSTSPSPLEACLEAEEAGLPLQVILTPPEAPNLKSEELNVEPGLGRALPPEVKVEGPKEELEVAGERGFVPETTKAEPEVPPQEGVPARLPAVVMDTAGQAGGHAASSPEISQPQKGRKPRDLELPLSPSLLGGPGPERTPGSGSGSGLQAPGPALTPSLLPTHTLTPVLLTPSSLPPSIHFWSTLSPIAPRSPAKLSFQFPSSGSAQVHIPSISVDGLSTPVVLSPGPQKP
Outline: as §1

ELK3 = target: T3, ELK3 (Homo sapiens, UniProt P41970 1-407)
T3 sequence: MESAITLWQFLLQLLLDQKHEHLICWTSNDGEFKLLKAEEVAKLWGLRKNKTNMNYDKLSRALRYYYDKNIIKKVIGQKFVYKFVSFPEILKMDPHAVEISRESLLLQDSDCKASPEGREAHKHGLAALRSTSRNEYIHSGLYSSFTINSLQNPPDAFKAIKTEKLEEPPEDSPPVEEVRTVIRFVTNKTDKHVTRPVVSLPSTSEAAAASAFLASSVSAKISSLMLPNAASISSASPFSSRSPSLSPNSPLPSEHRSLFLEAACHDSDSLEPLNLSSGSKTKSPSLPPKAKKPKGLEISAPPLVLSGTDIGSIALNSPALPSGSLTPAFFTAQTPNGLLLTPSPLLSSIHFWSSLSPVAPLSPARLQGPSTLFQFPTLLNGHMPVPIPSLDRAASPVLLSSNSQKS
Outline: as §1

FEV = target: T4, FEV (Homo sapiens, UniProt Q99581 1-238)
T4 sequence: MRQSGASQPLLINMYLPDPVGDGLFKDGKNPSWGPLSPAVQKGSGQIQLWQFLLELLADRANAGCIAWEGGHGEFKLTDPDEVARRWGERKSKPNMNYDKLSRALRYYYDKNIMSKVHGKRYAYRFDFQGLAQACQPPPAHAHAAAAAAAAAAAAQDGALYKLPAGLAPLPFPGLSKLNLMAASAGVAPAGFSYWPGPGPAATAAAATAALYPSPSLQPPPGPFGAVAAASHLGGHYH
Outline: as §1

ETV1 = ETV1 (Homo sapiens, UniProt P50549 1-477)
ETV1, sequence (P50549 whole entry): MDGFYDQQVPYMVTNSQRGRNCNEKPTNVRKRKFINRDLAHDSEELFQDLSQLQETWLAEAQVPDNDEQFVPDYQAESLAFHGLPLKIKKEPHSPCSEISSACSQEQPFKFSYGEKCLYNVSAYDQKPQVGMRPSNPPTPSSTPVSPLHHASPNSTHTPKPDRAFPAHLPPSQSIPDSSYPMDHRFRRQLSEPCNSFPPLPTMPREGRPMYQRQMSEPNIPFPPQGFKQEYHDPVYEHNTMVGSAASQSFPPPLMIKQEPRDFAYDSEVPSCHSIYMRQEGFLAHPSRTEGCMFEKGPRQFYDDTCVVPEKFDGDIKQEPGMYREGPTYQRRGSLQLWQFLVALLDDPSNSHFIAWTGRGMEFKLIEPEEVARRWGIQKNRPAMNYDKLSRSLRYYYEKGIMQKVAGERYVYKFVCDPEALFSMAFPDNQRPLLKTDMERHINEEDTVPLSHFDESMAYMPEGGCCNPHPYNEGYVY
Outline: as §1

ETV3L = target: T5, ETV3L (Homo sapiens, UniProt Q6ZN32 1-361)
T5 sequence: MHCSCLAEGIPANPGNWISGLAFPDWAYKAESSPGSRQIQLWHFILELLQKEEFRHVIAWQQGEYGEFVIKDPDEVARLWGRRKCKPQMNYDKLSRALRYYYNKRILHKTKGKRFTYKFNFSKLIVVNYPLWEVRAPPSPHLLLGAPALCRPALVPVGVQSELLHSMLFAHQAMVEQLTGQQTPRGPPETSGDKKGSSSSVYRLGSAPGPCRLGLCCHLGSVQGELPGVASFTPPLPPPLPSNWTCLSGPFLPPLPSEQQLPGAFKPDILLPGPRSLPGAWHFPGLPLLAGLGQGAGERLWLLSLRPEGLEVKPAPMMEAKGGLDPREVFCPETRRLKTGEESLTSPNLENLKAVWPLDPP
Outline: as §1

ETV7 = target: T6, ETV7 (Homo sapiens, UniProt Q9Y603 1-341)
T6 sequence: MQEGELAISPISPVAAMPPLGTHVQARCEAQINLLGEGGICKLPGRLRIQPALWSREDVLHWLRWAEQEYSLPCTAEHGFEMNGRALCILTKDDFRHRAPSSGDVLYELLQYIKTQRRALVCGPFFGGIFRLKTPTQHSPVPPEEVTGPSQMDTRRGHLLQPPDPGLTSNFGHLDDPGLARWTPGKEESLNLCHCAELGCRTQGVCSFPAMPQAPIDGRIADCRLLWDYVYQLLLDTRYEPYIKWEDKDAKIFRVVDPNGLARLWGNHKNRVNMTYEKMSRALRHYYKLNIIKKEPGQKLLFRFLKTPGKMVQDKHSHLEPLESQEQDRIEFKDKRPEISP
Outline: as §1

CRX = CRX (Homo sapiens, UniProt O43186 1-299)
CRX, sequence (O43186 whole entry): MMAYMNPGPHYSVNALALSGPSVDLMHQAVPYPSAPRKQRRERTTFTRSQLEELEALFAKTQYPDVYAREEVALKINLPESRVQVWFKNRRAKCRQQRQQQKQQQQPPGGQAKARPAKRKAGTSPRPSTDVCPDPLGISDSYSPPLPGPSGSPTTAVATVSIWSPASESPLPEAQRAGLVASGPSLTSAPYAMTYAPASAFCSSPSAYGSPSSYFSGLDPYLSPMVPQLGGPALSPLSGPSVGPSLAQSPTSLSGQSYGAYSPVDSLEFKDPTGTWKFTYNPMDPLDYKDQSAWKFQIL
Outline: as §1

GABPA = target: T7, GABPA (Homo sapiens, UniProt Q06546 1-454)
T7 sequence: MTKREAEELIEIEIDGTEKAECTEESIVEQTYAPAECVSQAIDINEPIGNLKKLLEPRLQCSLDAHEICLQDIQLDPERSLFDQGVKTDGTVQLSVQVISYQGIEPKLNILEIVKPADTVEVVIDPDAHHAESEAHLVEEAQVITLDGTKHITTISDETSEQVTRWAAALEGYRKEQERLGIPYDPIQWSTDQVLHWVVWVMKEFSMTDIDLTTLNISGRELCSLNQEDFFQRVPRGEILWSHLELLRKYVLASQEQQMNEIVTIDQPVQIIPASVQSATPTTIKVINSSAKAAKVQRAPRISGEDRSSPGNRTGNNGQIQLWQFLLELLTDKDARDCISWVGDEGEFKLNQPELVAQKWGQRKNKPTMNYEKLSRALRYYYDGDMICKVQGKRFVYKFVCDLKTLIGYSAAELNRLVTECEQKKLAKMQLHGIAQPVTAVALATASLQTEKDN
Outline: as §1

EHF = target: T8, EHF (Homo sapiens, UniProt Q9NZC4 1-300)
T8 sequence: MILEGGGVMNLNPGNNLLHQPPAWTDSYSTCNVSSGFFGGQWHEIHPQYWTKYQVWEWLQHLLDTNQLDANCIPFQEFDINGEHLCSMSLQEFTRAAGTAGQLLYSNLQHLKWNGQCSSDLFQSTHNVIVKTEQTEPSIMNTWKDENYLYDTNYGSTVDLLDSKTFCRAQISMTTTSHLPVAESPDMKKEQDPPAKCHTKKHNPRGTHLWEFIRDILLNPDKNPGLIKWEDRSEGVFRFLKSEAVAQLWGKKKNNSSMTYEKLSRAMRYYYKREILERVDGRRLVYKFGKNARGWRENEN
Outline: as §1

ELF3 = target: T9, ELF3 (Homo sapiens, UniProt P78545 1-371)
T9 sequence: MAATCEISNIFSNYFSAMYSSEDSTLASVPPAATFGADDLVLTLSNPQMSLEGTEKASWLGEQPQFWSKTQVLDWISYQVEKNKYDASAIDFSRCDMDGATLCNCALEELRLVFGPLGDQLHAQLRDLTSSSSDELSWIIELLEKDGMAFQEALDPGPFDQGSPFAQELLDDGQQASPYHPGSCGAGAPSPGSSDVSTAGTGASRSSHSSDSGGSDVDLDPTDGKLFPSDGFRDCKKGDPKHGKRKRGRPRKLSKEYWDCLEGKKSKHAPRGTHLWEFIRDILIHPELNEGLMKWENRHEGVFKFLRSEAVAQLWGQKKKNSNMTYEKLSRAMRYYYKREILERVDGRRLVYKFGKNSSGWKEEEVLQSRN
Outline: as §1

For GTGGTA, the binding signal (SPI1) was 1.02 fold enrichment (6-mer frequency, TF over GST control), the binding signal (SPIB) was 1 fold enrichment (6-mer frequency, TF over GST control) and the binding signal (ELK4) was 1.02 fold enrichment (6-mer frequency, TF over GST control).
GTTGCC was tested, and the binding signal (ELK1) was 1.01 fold enrichment (6-mer frequency, TF over GST control), the binding signal (ELK3) was 1 fold enrichment (6-mer frequency, TF over GST control) and the binding signal (FEV) was 1.02 fold enrichment (6-mer frequency, TF over GST control). The binding signal (ELK4) was 1.07 fold enrichment (6-mer frequency, TF over GST control), the binding signal (ETV1) was 1.05 fold enrichment (6-mer frequency, TF over GST control) and the binding signal (ETV3L) was 1.03 fold enrichment (6-mer frequency, TF over GST control). For the same sequence, the binding signal (ETV7) was 1.04 fold enrichment (6-mer frequency, TF over GST control).
With AAGCCA the binding signal (ELK4) was 1.02 fold enrichment (6-mer frequency, TF over GST control) and the binding signal (CRX) was 1.12 fold enrichment (6-mer frequency, TF over GST control).
For GTGCAA, the binding signal (GABPA) was 1.02 fold enrichment (6-mer frequency, TF over GST control), the binding signal (EHF) was 1 fold enrichment (6-mer frequency, TF over GST control) and the binding signal (SPI1) was 1.06 fold enrichment (6-mer frequency, TF over GST control). The binding signal (ELK4) was 1.05 fold enrichment (6-mer frequency, TF over GST control), the binding signal (ELF3) was 1.07 fold enrichment (6-mer frequency, TF over GST control) and the binding signal (ETV1) was 1.05 fold enrichment (6-mer frequency, TF over GST control).
With GATTGA the binding signal (ELK1) was 1.01 fold enrichment (6-mer frequency, TF over GST control) and the binding signal (CRX) was 1.11 fold enrichment (6-mer frequency, TF over GST control).
